Luc counter = Counterscreen for Luciferase (Kinase-Glo TM) Inhibition; Potency, µM (top dose mostly 38.3 µM), for inactives: at the top dose activity change, negative = inhibition, actives largely listed as inhibitors; Kinase-Glo luciferase, ATP luminescence, 8 min; Luciferin 4-monooxygenase (Photuris pensylvanica), Q27757; hit rate 0.28% among 200,000; AID 1379, 2008; also: nearly all actives have a fitted effect of over 60% in size
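Substrate mix (final 50 mM imidazole pH 7.2, 50 mM KCl, 7 mM MgCl2, 10 uM ATP, 0.01% Tween 20, 0.05% BSA) plus pin-tool compound, then Kinase-Glo detection mix; 8 min ambient, luminescence read.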
Gal4-VP16 FLuc = VP16 counterscreen qHTS for inhibitors of ROR gamma transcriptional activity | Drosophila S2 Gal4-VP16 UAS-luciferase, luminescence, 20 h | Potency, µM (doses to about 53.6 µM), for inactives: at the highest dose activity, negative = inhibition, usual class: inhibitors | hit rate 3.5% among 310,000 | AID 2546, 2010;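 also: Gal4-VP16 expression switched on by copper sulfate through the metallothionein promoter; nearly all actives have a fitted effect of over 50% in size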
RORgamma inh = qHTS for inhibitors of ROR gamma transcriptional activity; Nuclear receptor ROR-gamma (Mus musculus), P51450; AID 2551, 2010; Drosophila S2 Gal4-RORgamma UAS-luciferase reporter, 20 h; Potency, µM (top dose mostly 53.6 µM), for inactives: at the top dose activity change, negative = inhibition, usual class: inhibitors; hit rate 5.4% among 310,000; also: nearly all actives have a fitted effect of over 60% in size
Target sequence (P51450 whole entry, looked up, the tested form may be a part): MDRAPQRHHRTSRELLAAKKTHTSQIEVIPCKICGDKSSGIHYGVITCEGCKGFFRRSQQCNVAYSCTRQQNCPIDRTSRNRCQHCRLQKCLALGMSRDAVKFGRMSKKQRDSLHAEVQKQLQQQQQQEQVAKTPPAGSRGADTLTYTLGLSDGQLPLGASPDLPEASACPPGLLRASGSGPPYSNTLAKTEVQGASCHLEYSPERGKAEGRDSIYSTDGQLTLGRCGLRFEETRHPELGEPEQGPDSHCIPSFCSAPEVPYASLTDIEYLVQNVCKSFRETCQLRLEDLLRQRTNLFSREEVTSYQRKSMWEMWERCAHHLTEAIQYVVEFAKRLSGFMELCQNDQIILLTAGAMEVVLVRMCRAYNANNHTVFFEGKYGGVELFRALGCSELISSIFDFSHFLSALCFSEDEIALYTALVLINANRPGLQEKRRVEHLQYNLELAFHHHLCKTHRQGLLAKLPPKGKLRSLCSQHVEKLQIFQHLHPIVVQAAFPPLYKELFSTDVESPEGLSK
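Drosophila S2 cells stably expressing Gal4-DBD/mouse RORγ fusion under metallothionein promoter plus UAS-luciferase; compound 1 h, then 700 uM CuSO4 induction for 20 h at ambient temperature; inhibition read as reduced luminescence.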
Starred values were filed as active, the others as inactive; ? = inconclusive; . = no result shown; ! = not confirmed by another sample; [ ] = another dose, or the depositor's remark. The list is not random: actives were taken first. Their share in the collection is about 6.2%. Calls follow the shape of the dose curve; as a rule, active = well fitted curve in the direction sought with a large enough effect; inconclusive = small, poorly fitted or top-dose-only effect, or another doubt; inactive = no such curve, though single readings can be large; an effect the other way counts as inactive or inconclusive. % is scaled to controls: 0 for no effect and ±100 for the full control effect; potency is read from the fitted curve at half-maximal effect.

SMILES | Luc counter | Gal4-VP16 FLuc | RORgamma inh
Cc1cccnc1NC(=O)C(C)Oc1ccccc1 (stereo unspecified) | 2% | -1% | 0%
CC(=O)N[C@@H](Cc1ccc(O)cc1)C(=O)O | 4%[39.9 µM] | -11% | -12%
CC(C)(C)N=C1NN=C(c2ccc(Cl)cc2)CS1 | . | ? | 7.1µM*
COc1cc(/C=C2\NC(=S)N(C)C2=O)ccc1OCc1ccccc1F | . | ? | 11µM*
O=C(Nc1ccc(Cl)cc1)Nc1nnc(SCc2ccc(Cl)cc2)s1 | -1% | -1% | 23%
Cc1ccnc(SCc2cc(=O)c(OC(=O)c3ccc(Cl)c([N+](=O)[O-])c3)co2)n1 | 0% | 11µM* | 10µM*
Fc1ccc(C2C3=C(Nc4ncnn42)c2ccccc2OC3c2ccncc2)cc1 (stereo unspecified) | 18% | 0% | -19%
CCOc1ccc(C(=O)Nc2ccccc2N2CCCC2)cc1 | 0% | -9% | -19%
NNc1nc(N)c2c(n1)-c1ccccc1CC21CCCC1 | 4% | ? | 18µM*
COc1cc(CNCc2ccccn2)ccc1OCc1ccc(Cl)cc1Cl | -6% | -23% | 11µM*
Cc1onc(-c2c(Cl)cccc2Cl)c1C(=O)Nc1nccs1 | . | ? | 10µM*
CCN=C1S/C(=C\c2sccc2C)C(=O)N1CC | -1% | ? | 14%
CCN(C(=S)Nc1ccc(OC(F)F)cc1)C1CCCCC1 | -2% | -9% | ?
NNc1ncnc2sc3c(c12)CCC3 | -1% | 4µM* | 3.2µM*
CC1CCCN(c2ccc(C(=O)Nc3nnc(C4CC4)s3)cc2[N+](=O)[O-])C1 (stereo unspecified) | -1% | ? | 13µM*
CCN(CC)S(=O)(=O)c1ccc(C(=O)NCC(=O)NCCCc2ccccc2)cc1 | . | 4% | 1%
COc1cccc([C@@H]2Oc3ccc(OC)cc3C(=O)[C@H]2OC(=O)NS(=O)(=O)c2ccc(F)cc2)c1 | 1% | 7% | -40%
CC(=O)NC(C)CCc1ccccc1 (stereo unspecified) | . | -1% | -12%
O=C1c2ccccc2-c2ccc(N(Cc3ccc(Br)cc3)Cc3ccc(Br)cc3)cc21 | 2%[7.66 µM] | . | .
COc1ccc(C(=O)COC(=O)CCN2C(=O)C3C4C=CC(C5CC45)C3C2=O)cc1 (stereo unspecified) | . | -3% | -2%
CC(=O)N[C@H]1CSSC[C@@H](C(=O)N2CCC[C@H]2C(=O)N2CCC[C@H]2C(=O)N[C@@H](CCCCN)C(=O)N[C@@H](CC(=O)O)C(N)=O)NC(=O)CNC(=O)[C@H](Cc2c[nH]c3ccccc23)NC(=O)[C@H](CCCNC(=N)N)NC(=O)[C@@H](Cc2ccc(Cl)c(Cl)c2)NC(=O)[C@H](Cc2cnc[nH]2)NC(=O)[C@H](CCC(=O)O)NC1=O | . | -4% | 8%
C=CCn1cc(C(=O)OC)c(=O)c2cc(S(=O)(=O)N3CCC(C)CC3)ccc21 | 0% | -4% | 11µM*
COc1ccc(CNC(=O)CCS(=O)(=O)c2ccc3c(c2)CCN3C(C)=O)cc1 | . | -5% | -3%
COc1ccccc1NS(=O)(=O)c1ccc(Cl)c(NC(=S)NC(=O)C2CCCC2)c1 | -1% | ? | ?
CCc1nc(SCC(=O)Nc2cc(C)ccc2OC)c2c(C)c(C)sc2n1 | . | 2% | -18%
SMILES | Luc counter | Gal4-VP16 FLuc | RORgamma inh
COc1ccc(/C=C/C(=O)O)cc1S(=O)(=O)N1CCCC1 | . | -4% | 0%
O=c1[nH]c(CN2CCN(c3ccccc3)CC2)nc2scc(-c3ccccc3)c12 | -6% | -14% | ?
COc1cc2c(cc1OC)C(C1C(=O)CCCC1=O)N(C(=O)CCl)CC2 (stereo unspecified) | 1% | 5% | -16%
COc1ccc(-n2c(CNC(=O)COc3ccc(Cl)cc3)n[nH]c2=S)cc1 | -1% | 16% | -41%
Cc1ccc(NCc2ccccc2OCc2ccccc2F)cc1 | 0% | ? | -44%
COc1cc([N+](=O)[O-])cc(/C=N/NC(=O)Cn2nccc2C)c1O | . | ? | 3.5µM*
CC1(C)CC2CC(C)(CN2S(=O)(=O)c2ccc(C(=O)Nc3cc(S(=O)(=O)N4CCOCC4)ccc3Cl)cc2)C1 (stereo unspecified) | -1% | -10% | ?
Cc1nc2[nH]c(=O)[nH]c(=O)c2[nH]1 | -1% | -6% | -4%
CCOC(=O)C1(Cc2cccc(OC)c2)CCN(Cc2cccnc2)CC1 | -6% | -18% | 11µM*
COCCn1c(=S)[nH]c2cc(C(=O)N3CCN(Cc4ccc5c(c4)OCO5)CC3)ccc2c1=O | -2% | 0% | 13%
COCCNC(=S)Nc1ccc(S(=O)(=O)Nc2ncccn2)cc1 | 1% | 6% | -3%
COc1ccc(OC)c(C(=O)c2ccccc2)c1 | 1% | 3% | ?
CN(C)CCCN(C(=O)c1ccc([N+](=O)[O-])o1)c1nc2cc3c(cc2s1)OCO3 | . | ? | 13µM*
Cc1ccc2nc(-c3cccc(Br)c3)cc(C(=O)NC3=NCCS3)c2c1 | 3% | 4.5µM* | 2.5µM*
Cc1ccc(NC(=O)COc2nsnc2N2CCOCC2)cc1Cl | . | 1% | -30%
CC(=O)Nc1ccc(S(=O)(=O)N2C(=O)c3cccc4cccc2c34)cc1 | . | 0% | 11%
CC(=O)Nc1cccc(NC(=O)c2ccc3c(c2)CCN3S(=O)(=O)c2ccccc2)c1 | . | 2% | 14%
O=C(c1cccc([N+](=O)[O-])c1)c1ccccn1 | . | 2% | 1%
O=C(N/N=C/c1ccc([N+](=O)[O-])o1)c1ccc(O)cc1 | -5% | 13µM* | 11µM*
Cc1ccc(CNC(=O)CCC(=O)Nc2nnc(C)s2)cc1 | . | -8% | -12%
O=C(Nc1cccc(O)c1)C(=O)Nc1ccccn1 | 4.5µM* | -3% | 27%
COc1cc([N+](=O)[O-])ccc1NC(=O)Cc1ccccc1 | 1% | -2% | 15%
CCc1noc(C)c1C(=O)N1CCCC(CCC(=O)NCc2cccc(OC)c2)C1 (stereo unspecified) | 2% | 6% | -13%
CCOC(=O)c1ncc2[nH]c3cccc(OC(C)C)c3c2c1C | -1%[39.9 µM] | ? | 18µM*
COc1ccc(-c2cc(-c3cc(OC)ccc3O)[nH]n2)cc1 | 1% | ? | ?
SMILES | Luc counter | Gal4-VP16 FLuc | RORgamma inh
COc1ccc(S(=O)(=O)N2CCCOC2CNC(=O)C(=O)NCCCN2CCOCC2)cc1C (stereo unspecified) | . | -10% | -8%
Cc1onc(-c2ccccc2)c1NC(=O)Nc1c(-c2ccccc2)noc1C | -3% | 5% | 3%
CCc1nnc(NC(=O)CN2CCN(Cc3cccc(Cl)c3)CC2)s1 | . | ? | 2.5µM*
O=C(c1ccccc1)N1CCN(C2c3cccc4cccc(c34)C2NS(=O)(=O)c2ccccc2)CC1 (stereo unspecified) | 8% | -11% | -15%
CN(C)CCCN=c1c2ccccc2n(C)c2[nH]c(=O)n(C)c(=O)c12 | -5%[7.66 µM] | . | .
CCc1ccc(C2CC(c3ccccc3)n3ncnc3N2)cc1 (stereo unspecified) | 2% | -4% | 18µM*
COc1ccc2cc(C(=O)C3CCCN(C(=O)/C=C/c4ccccn4)C3)ccc2c1 (stereo unspecified) | -4% | 5% | -34%
CC[C@H](C)[C@H](NC(=O)[C@H](Cc1ccc(O)cc1)NC(=O)[C@@H]1CCCN1C(=O)[C@H](CCCCN)NC(=O)[C@@H](N)CCCCN)C(=O)N[C@@H](CC(C)C)C(=O)O | . | 1% | -2%
O=C(NCC(=O)N1CCN(c2ccccc2F)CC1)c1ccco1 | . | 18% | 41%
O=C(O)c1cccc(NC(=O)c2cc(NC(=O)c3ccccc3)cc(NC(=O)c3ccccc3)c2)c1 | . | -9% | 31%
O=C(c1cc(COc2ccc(F)cc2Cl)on1)N1CCC(c2ccncc2)CC1 | -1% | 7.1µM* | 11µM*
CC(/C=N/n1c(COc2ccccc2)n[nH]c1=S)=C\c1ccco1 | . | -19% | 7.1µM*
C/C(=N\OCC(=O)N/N=C/c1ccccc1O)c1cccs1 | -3% | 2.2µM* | 1.1µM*
C=CCNC(=O)CSc1nnc(-c2ccccc2Br)n1-c1cccc(C(F)(F)F)c1 | -2% | -3% | 18%
